This passage reports composite z-score and z-score results from PubChem BioAssay.

The structures appear in SMILES notation. The source made the active and inactive calls.

The test system of experiment [1] is Wnt5a (protein binding on small-molecule microarray). Briefly: small molecules binding Wnt5a protein – biophysical, small-molecule microarray, 635/667 nm fluorescence, primary screen (AID 1142).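 Further: fluorescence read at 667 nm with signal to noise per printed feature.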 As to conditions: 635 nm fluorescence, higher = more signal.
Experiment [2] is described as follows: ATP-based viability of Huh7 replicon cells – cell-based, CellTiter-Glo luminescence, basal, 48 h, cytotoxicity control for HCV replication inhibitor project, primary screen (AID 1143).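 Further: Huh7 hepatoma cells carrying a hepatitis C replication reporter with no stimulus; test concentration not given here.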 As to conditions: higher = more signal, called active from +8 up or from −8 down. (In general: A replicon is a self-replicating genome or part of one, used to study replication in cells.)

Experiment [3] in a line: basal CRE-LacZ reporter activity in PC12 – cell-based, unstimulated, primary screen (AID 1145). The note with it: no forskolin, luminescence, 4.5 h, higher = more signal, called active from +8 up or from −8 down.
A short description of experiment [4]: forskolin-driven CRE-LacZ activity in PC12 – cell-based, CRE-LacZ reporter, forskolin-stimulated, primary screen (AID 1146).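 Further: PC12 cells with 6xCRE LacZ reporter stimulated by forskolin 10 µM; beta-galactosidase reporter signal reflecting CREB driven transcription.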 The note with it: luminescence, 4.5 h, higher = more signal, called active from +8 up or from −8 down.
In experiment [5] the target is Streptavidin (Streptomyces avidinii) (UniProt P22629). Kind of experiment: compounds binding control protein streptavidin – biophysical, small-molecule microarray, 635/667 nm fluorescence, artefact control for SMM compound annotation, primary screen (AID 1147).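 Further: signal reflects streptavidin binding to arrayed compounds as a control protein.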 As to conditions: higher = more signal.
Sequence of Streptavidin (Streptomyces avidinii) (P22629 whole entry, looked up): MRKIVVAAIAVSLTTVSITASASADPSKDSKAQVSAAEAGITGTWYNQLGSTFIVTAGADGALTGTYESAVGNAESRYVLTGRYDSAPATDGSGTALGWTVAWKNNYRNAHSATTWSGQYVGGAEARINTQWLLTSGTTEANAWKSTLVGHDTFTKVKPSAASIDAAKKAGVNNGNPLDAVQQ
Experiment [6] can be described thus: probe aInhba binding on compound microarray – biochemical, small-molecule microarray, 635/667 nm fluorescence, primary screen (AID 1148).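 Further: score merges 667nm spot fluorescence with signal-to-noise for antibody binding to printed compounds.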 The note with it: higher = more signal.
Experiment [7] concerns the target Torsin-1A (Homo sapiens) (UniProt O14656). Briefly: TOR1A wild-type binding on microarray – cell lysate, small-molecule microarray, lysate, 635/667 nm, primary screen (AID 1149). As to conditions: COS7 hTOR1A-WT lysate, 635 nm fluorescence, higher = more signal.
For experiment [8] the target is unchanged. Kind of experiment: torsin A mutant lysate binding on microarrays – cell lysate, small-molecule microarray, COS7 lysate, 635/667 nm fluorescence, primary screen (AID 1150).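 Further: score pools 667 nm emission and signal to noise measuring lysate protein binding.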 The note with it: COS7 hTOR1A mutant lysate, 635 nm fluorescence, higher = more signal.
Experiment [9] has as its system Sonic hedgehog protein (Shh). Briefly: Sonic hedgehog microarray binding compounds – biochemical, small-molecule microarray, 635/667 nm fluorescence, primary screen (AID 1151).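 Further: Shh protein binding to compounds spotted on small-molecule microarray slides; score combines spot fluorescence intensity with signal-to-noise across triplicate slides.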 The note with it: 635 nm fluorescence, higher = more signal.
The nature of experiment [10]: optical density shifts of acrAB sulA E. coli – strain DRC41, OD650, 48 h, E. coli filamentation inducer project, primary screen (AID 1152).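 Further: E. coli MC1000 strain DRC41 lacking acrAB efflux pump and sulA.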 The note with it: higher = more signal, called active from +8 up or from −8 down.
Experiment [11] is described as follows: probe aLefty1 binding on compound microarray – biochemical, small-molecule microarray, 635/667 nm fluorescence, primary screen (AID 1153).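 Further: score merges spot fluorescence with signal-to-noise ratio from the scanned slide images.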 The note with it: higher = more signal.
Experiment [12] is described as follows: plasmodial surface anion channel blockers, osmotic lysis – cell-based, P. falciparum Indochina, OD700, 1 h, primary screen (AID 1154). As to conditions: P. falciparum Indochina infected RBC osmotic lysis, higher = more signal, called active from +8 up or from −8 down.
A short description of experiment [13]: plasmodial surface anion channel blockers, osmotic lysis – cell-based, P. falciparum Indochina, OD700, 2 h, primary screen (AID 1155).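 Further: lysis reports solute entry through the parasite surface anion channel PSAC.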 As to conditions: P. falciparum Indochina infected erythrocytes, higher = more signal, called active from +8 up or from −8 down.
Experiment [14] can be described thus: changes in parasitized red cell lysis, either direction – P. falciparum Indochina, OD700, 3 h, PSAC antagonist project, primary screen (AID 1156). As to conditions: P. falciparum-infected erythrocytes, osmotic lysis, higher = more signal, called active from +8 up or from −8 down.
The nature of experiment [15]: plasmodial surface anion channel blockers, osmotic lysis – cell-based, P. falciparum Indochina, OD700, 18 h, primary screen (AID 1157). As to conditions: P. falciparum Indochina infected erythrocytes, osmotic lysis OD700, 18 h; higher = more signal, called active from +8 up or from −8 down.
Experiment [16] in a line: S6 kinase pathway phospho-S6 level changes – cell-based, A549, cytoblot, luminescence, serum-stimulated, primary screen (AID 1158).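 Further: serum-stimulated A549 lung adenocarcinoma cells; signal is phosphorylated S6 detected by cytoblot immunostaining with HRP secondary.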 The note with it: 5 h, higher = more signal.
Experiment [17] addresses NADPH oxidase 2 (Homo sapiens) (UniProt P04839). Kind of experiment: compounds shifting NOX2 Amplex Red fluorescence – cell-based, HEK293-NOX2, PMA-stimulated, NOX inhibitor project, primary screen (AID 1159). Further: test concentration not given here. The note with it: 45 min, higher = more signal, called active from +8 up or from −8 down.
The target of experiment [18] is NADPH oxidase 4 (Homo sapiens) (UniProt Q9NPH5). Briefly: compounds shifting NOX4 Amplex Red fluorescence – cell-based, HEK293-NOX4, tetracycline-induced, NOX inhibitor project, primary screen (AID 1160). The note with it: HEK293-NOX4, Amplex Red H2O2 fluorescence, 45 min; higher = more signal, called active from +8 up or from −8 down.
Sequence of NADPH oxidase 4 (Homo sapiens) (Q9NPH5 whole entry, looked up): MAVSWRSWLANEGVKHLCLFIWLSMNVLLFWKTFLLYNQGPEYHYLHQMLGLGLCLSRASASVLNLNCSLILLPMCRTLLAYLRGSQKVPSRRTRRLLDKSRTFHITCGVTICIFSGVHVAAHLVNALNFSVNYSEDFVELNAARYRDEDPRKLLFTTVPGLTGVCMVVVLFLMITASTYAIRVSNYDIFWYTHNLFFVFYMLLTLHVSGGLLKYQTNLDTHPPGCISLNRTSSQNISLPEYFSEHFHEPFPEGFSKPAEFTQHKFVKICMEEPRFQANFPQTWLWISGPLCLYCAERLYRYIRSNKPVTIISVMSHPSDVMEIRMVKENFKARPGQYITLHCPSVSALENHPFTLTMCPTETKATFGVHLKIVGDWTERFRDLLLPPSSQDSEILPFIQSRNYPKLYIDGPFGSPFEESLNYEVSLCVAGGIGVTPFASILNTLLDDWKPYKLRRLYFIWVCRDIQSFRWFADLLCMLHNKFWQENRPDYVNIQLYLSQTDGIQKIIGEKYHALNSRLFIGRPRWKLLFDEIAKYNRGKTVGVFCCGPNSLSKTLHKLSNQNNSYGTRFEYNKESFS
The target in experiment [19] is NADPH oxidase 5 (Homo sapiens) (UniProt Q96PH1). Briefly: compounds shifting NOX5 Amplex Red fluorescence – cell-based, HEK293-NOX5, NOX inhibitor project, primary screen (AID 1161). As to conditions: HEK293-NOX5, ionomycin, 45 min, higher = more signal.
Sequence of NADPH oxidase 5 (Homo sapiens) (Q96PH1 whole entry, looked up): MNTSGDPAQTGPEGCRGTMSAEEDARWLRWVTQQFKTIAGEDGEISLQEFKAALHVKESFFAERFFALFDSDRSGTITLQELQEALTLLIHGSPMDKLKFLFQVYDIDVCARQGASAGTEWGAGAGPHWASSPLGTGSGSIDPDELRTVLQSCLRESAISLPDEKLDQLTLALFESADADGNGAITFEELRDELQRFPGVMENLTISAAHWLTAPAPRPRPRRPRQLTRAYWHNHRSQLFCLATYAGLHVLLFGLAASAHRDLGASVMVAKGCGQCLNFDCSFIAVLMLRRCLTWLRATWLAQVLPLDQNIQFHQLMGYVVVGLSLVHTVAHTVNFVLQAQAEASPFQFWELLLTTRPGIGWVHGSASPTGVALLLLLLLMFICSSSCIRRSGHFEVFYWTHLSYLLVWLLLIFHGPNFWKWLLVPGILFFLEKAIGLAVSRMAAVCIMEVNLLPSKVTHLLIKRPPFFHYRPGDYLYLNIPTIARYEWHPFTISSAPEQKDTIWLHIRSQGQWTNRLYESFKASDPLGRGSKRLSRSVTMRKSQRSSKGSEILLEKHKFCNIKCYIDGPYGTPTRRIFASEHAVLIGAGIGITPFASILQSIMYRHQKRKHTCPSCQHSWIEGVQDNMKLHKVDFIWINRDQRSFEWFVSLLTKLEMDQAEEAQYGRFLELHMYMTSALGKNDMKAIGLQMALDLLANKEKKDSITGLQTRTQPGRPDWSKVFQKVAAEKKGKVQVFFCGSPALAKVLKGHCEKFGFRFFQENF
Experiment [20] is described as follows: compound effects on lung adenocarcinoma cell viability – A549, calcein-AM fluorescence, 48 h, basal, profiling panel (AID 1162). Further: test concentration not given here. The note with it: higher = more signal.

Sequence of Torsin-1A (Homo sapiens) (O14656 whole entry, looked up): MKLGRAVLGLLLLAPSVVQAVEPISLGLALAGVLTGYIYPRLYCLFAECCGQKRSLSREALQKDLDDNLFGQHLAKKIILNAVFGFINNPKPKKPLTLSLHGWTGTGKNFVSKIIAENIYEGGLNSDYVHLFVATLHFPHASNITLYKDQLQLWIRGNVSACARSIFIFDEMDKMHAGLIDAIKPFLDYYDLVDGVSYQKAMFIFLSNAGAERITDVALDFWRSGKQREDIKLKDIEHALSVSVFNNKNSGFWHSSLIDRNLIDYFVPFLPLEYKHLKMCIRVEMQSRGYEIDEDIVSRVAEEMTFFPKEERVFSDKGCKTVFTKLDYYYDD
Sequence of NADPH oxidase 2 (Homo sapiens) (P04839 whole entry, looked up): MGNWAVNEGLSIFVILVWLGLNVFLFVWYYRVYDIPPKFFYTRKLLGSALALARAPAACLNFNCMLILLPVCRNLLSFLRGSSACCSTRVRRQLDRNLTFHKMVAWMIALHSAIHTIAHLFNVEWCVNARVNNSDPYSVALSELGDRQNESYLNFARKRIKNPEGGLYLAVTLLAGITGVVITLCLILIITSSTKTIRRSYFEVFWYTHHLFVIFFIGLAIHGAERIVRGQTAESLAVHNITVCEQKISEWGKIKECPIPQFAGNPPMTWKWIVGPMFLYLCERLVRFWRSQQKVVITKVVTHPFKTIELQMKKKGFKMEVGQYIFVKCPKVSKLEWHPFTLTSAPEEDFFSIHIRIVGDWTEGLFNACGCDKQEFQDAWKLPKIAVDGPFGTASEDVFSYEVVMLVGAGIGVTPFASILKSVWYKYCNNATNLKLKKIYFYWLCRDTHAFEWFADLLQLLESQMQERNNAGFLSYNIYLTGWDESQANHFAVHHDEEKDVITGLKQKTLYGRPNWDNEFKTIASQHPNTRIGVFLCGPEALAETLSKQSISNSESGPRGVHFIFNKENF

For the molecule `O=C(NCc1ccccc1)[C@@H]1c2ccccc2C(=O)N(Cc2ccccc2Cl)[C@H]1c1ccc(CO)cc1`, the composite z-score in experiment [1] was 0.531; in [5] it was 0.527; in [6] it was -0.119; in experiment [7], 1.1; in [8], 0.759; in experiment [9] it was 1.54. In experiment [11], this molecule gave a composite z-score of 0.139. Also, the z-score in experiment [2] was -1.32 (inactive); in [3], -0.152 (inactive); in experiment [4], -0.918 (inactive); in [10], 2.17 (inactive); in [12], 1.79 (inactive); in experiment [13], -0.576 (inactive). Also, the z-score in experiment [14] is -0.0527 (inactive); in experiment [15] it was -1.17 (inactive); in [16], 0.894; in experiment [17] it was -0.932 (inactive); in experiment [18], 0.992 (inactive); in experiment [19], -0.544. Moreover, the z-score in experiment [20] is 0.703.

Turning to `COC(=O)c1c2oc(c1C(=O)OC)C(=O)N[C@@H](C(C)C)Cn1nncc1C1(CCCCC1)NC(=O)N[C@H](CO)CC2`, the composite z-score in experiment [1] was -0.0906; in [5] it was 0.235; in experiment [6], -0.195; in [7], 0.217; in experiment [8], -0.422; in [9] it was -0.0256. Also, the composite z-score in [11] was -0.235. Besides, the z-score in experiment [2] is -0.475 (inactive); in [3], 1.44 (inactive); in experiment [4] it was -0.575 (inactive); in [10], 3.17 (inactive); in [12], 1.05 (inactive); in [13], 1.49 (inactive). The z-score was 0.168 (inactive) in [14]; 1.41 (inactive) in experiment [15]; 0.651 in experiment [16]; 0.234 (inactive) in [17]; 0.991 (inactive) in experiment [18]; -0.162 in experiment [19]. Moreover, the z-score in experiment [20] is 2.55.

As to `C=CCNC(=O)[C@H]1[C@@H]2C(=O)O[C@@H](c3ccccc3)[C@@H](c3ccccc3)N2[C@@H](c2ccc(OCCO)cc2)[C@]12C(=O)Nc1ccc(C#CCCO)cc12`, the composite z-score in experiment [1] is -0.09; in [5], -0.0494; in [6], -0.0639; in experiment [7], 0.234; in experiment [8], 0.21; in experiment [9], 1.06. The same molecule returned a composite z-score in experiment [11] of 0.0793. In addition, the z-score in experiment [2] was -2.34 (inactive); in experiment [3] it was 0.0384 (inactive); in [4], 0.8 (inactive); in experiment [10], 2.32 (inactive); in experiment [12], 4.5 (inactive); in experiment [13], -0.407 (inactive). Further, the z-score in [14] is -0.144 (inactive); in experiment [15] it was -2.03 (inactive); in [16], 2.16; in [17], 2.4 (inactive); in experiment [18], 1.18 (inactive); in [19], 0.572. Moreover, the z-score in [20] was 0.109.

As for `COC(=O)C1=CC(c2ccc(CO)cc2)=CC(c2cccs2)N(C)C=C1C(=O)OC` (stereo not given), the composite z-score in [1] is -0.246; in experiment [5], 0.295; in experiment [6] it was -0.0471; in experiment [7], 0.503; in experiment [8], 0.634; in experiment [9] it was 0.335. In [11], this molecule came in with a composite z-score of 0.571. For the same molecule, the z-score in experiment [2] was -3.59 (inactive); in experiment [3], -0.348 (inactive); in experiment [4] it was -0.534 (inactive); in experiment [10], 2.46 (inactive); in experiment [12] it was 6.76 (inactive); in experiment [13], 0.0213 (inactive). Further, the z-score in experiment [14] is -0.64 (inactive); in experiment [15] it was -1.49 (inactive); in experiment [16], 1.67; in [17], -1.48 (inactive); in [18], -2.33 (inactive); in experiment [19] it was -1.44. Also, the z-score in experiment [20] was 0.126.

With `C=C(COC)C(=O)CC[C@H](OC(=O)c1ccccc1-c1ccccc1C(=O)O)c1ccccc1OCCO`, the composite z-score is 0.032 in experiment [1]; 0.0456 in experiment [5]; -0.0021 in [6]; 0.241 in experiment [7]; -0.063 in experiment [8]; 1.2 in experiment [9]. Also, the composite z-score in [11] is -0.196. In addition, the z-score in [2] is -0.828 (inactive); in [3], 0.844 (inactive); in [4], 0.122 (inactive); in [10], 0.832 (inactive); in [12], 4.88 (inactive); in experiment [13] it was 0.673 (inactive). For the same molecule, the z-score is 2.51 (inactive) in experiment [14]; 0.65 (inactive) in [15]; -0.541 in experiment [16]; 2.1 (inactive) in experiment [17]; 0.0678 (inactive) in experiment [18]; -1.57 in experiment [19]. Also, the z-score in experiment [20] was 0.341.
